Measurements reported in PubChem BioAssay (NCATS).
Records with an inconclusive call do not appear. Calls of active or inactive are those of the source. The call rests on the fitted dose curve; in most records, active means well fitted curve in the direction sought with a large enough effect; inconclusive means small, poorly fitted or top-dose-only effect, or another doubt; inactive means no such curve, though single readings can be large; an effect the other way counts as inactive or inconclusive.

Tests used:
[1] = qHTS of pediatric cancer cell lines to identify multiple opportunities for drug repurposing: Primary screen for TC32 cells (AID 1347089); further: nearly all actives have a fitted effect of over 60% in size; on activity change, negative = cytotoxic: on the % scale 0 is the no-effect control and ±100 the full control effect
In short: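 Measured quantity: luminescence from CellTiter-Glo, reflecting metabolically active TC32 cells following 48 h of compound. Curves came straight from multi-point titrations, with 8 or 11 points in primary and 11 in confirmatory screening.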

[2] = qHTS of pediatric cancer cell lines to identify multiple opportunities for drug repurposing: Primary screen for DAOY cells (AID 1347090); further: nearly all actives have a fitted effect of over 55% in size;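 on activity change, negative = cytotoxic: series mostly up to about 46 µM; plate controls were DMSO for no effect and bortezomib for full effect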
In short: (§1)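 Viability measured as metabolically active cells via CellTiter-Glo luminescence following 48 hours of compound exposure, 11-point dilutions in confirmatory testing. 500-1,000 cells/well plated 5 hours before dosing; controls were DMSO and 2.3 µM bortezomib.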

[3] = qHTS of pediatric cancer cell lines to identify multiple opportunities for drug repurposing: Primary screen for A673 cells (AID 1347092); further: nearly all actives have a fitted effect of over 45% in size
In short: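 Cells are plated, rested 5 h, dosed by pintool, incubated 48 h, then lysed with CellTiter-Glo and read by luminescence. DMSO is the neutral control; bortezomib at 2.3 uM final is the positive control.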

[4] = qHTS of pediatric cancer cell lines to identify multiple opportunities for drug repurposing: Primary screen for SK-N-MC cells (AID 1347093);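 on activity change, negative = cytotoxic: series mostly up to about 46 µM; plate controls were DMSO neutral control for no effect and bortezomib for full effect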
In short: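 Metabolically active cells were quantified by ATP-dependent luminescence (CellTiter-Glo, 15 min at room temperature) following 48 h treatment. Cells had been plated at 500-1,000 per well and settled for 5 h beforehand.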

[5] = qHTS of pediatric cancer cell lines to identify multiple opportunities for drug repurposing: Primary screen for BT-37 cells (AID 1347094);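 on activity change, negative = cytotoxic: series mostly up to about 57 µM; plate controls were DMSO for no effect and bortezomib for full effect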
In short: (§2)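 Readout: CellTiter-Glo luminescence, 48 h treatment. Controls DMSO (neutral) and bortezomib 2.3 µM final (positive). Potency and efficacy taken from primary-screen concentration-response curves.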

[6] = qHTS of pediatric cancer cell lines to identify multiple opportunities for drug repurposing: Primary screen for NB-EBc1 cells (AID 1347095);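 on activity change, negative = cytotoxic: plate controls were DMSO neutral control for no effect and bortezomib for full effect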
In short: as §2

[7] = qHTS of pediatric cancer cell lines to identify multiple opportunities for drug repurposing: Primary screen for U-2 OS cells (AID 1347096); further: nearly all actives have a fitted effect of over 50% in size;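 on activity change, negative = cytotoxic: plate controls were DMSO wells for no effect and bortezomib positive control wells for full effect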
In short: (§3)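 Viability after 48 h compound treatment at 37C, 500-1,000 cells/well, read as ATP luminescence with CellTiter-Glo. Primary screens used 11-point (MIPE, 0.78 nM-46 µM) or 8-point (NPC, 0.59 nM-46 µM) final concentrations; follow-up screens used 11-point dilutions.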

[8] = qHTS of pediatric cancer cell lines to identify multiple opportunities for drug repurposing: Primary screen for Saos-2 cells (AID 1347097); further: nearly all actives have a fitted effect of over 40% in size; on activity change, negative = cytotoxic: on the % scale 0 is the no-effect control and ±100 the full control effect
In short: as §2

[9] = qHTS of pediatric cancer cell lines to identify multiple opportunities for drug repurposing: Primary screen for SK-N-SH cells (AID 1347098); further: nearly all actives have a fitted effect of over 65% in size; on activity change, negative = cytotoxic: on the % scale 0 is the no-effect control and ±100 the full control effect
In short: (§4)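 Cells (500-1,000/well) rested 5 h, then received compounds for 48 h; metabolically active cells were measured by CellTiter-Glo luminescence. Final concentrations spanned up to 46 µM (MIPE, 11-point) or 0.59 nM-46 µM (NPC, 8-point) in primary screens, 11-point in follow-ups.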

[10] = qHTS of pediatric cancer cell lines to identify multiple opportunities for drug repurposing: Primary screen for NB1643 cells (AID 1347099); further: nearly all actives have a fitted effect of over 50% in size;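 on activity change, negative = cytotoxic: plate controls were DMSO neutral control for no effect and bortezomib positive control for full effect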
In short: as §2

[11] = qHTS of pediatric cancer cell lines to identify multiple opportunities for drug repurposing: Primary screen for LAN-5 cells (AID 1347100);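 on activity change, negative = cytotoxic: plate controls were DMSO neutral control for no effect and bortezomib positive control for full effect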
In short: as §3

[12] = qHTS of pediatric cancer cell lines to identify multiple opportunities for drug repurposing: Primary screen for BT-12 cells (AID 1347101); further: nearly all actives have a fitted effect of over 25% in size;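 on activity change, negative = cytotoxic: plate controls were DMSO for no effect and bortezomib positive control for full effect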
In short: as §4

[13] = qHTS of pediatric cancer cell lines to identify multiple opportunities for drug repurposing: Primary screen for Rh18 cells (AID 1347102); further: nearly all actives have a fitted effect of over 65% in size; on activity change, negative = cytotoxic: on the % scale 0 is the no-effect control and ±100 the full control effect
In short: as §3

[14] = qHTS of pediatric cancer cell lines to identify multiple opportunities for drug repurposing: Primary screen for OHS-50 cells (AID 1347103); further: nearly all actives have a fitted effect of over 40% in size;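 on activity change, negative = cytotoxic: plate controls were DMSO neutral control for no effect and bortezomib positive control for full effect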
In short: as §4

[15] = qHTS of pediatric cancer cell lines to identify multiple opportunities for drug repurposing: Primary screen for RD cells (AID 1347104); further: nearly all actives have a fitted effect of over 55% in size;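 on activity change, negative = cytotoxic: plate controls were DMSO for no effect and bortezomib for full effect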
In short: as §2

[16] = qHTS of pediatric cancer cell lines to identify multiple opportunities for drug repurposing: Primary screen for MG 63 (6-TG R) cells (AID 1347105); further: nearly all actives have a fitted effect of over 50% in size
In short: as §2

[17] = qHTS of pediatric cancer cell lines to identify multiple opportunities for drug repurposing: Primary screen for control Hh wild type fibroblast cells (AID 1347106); further: nearly all actives have a fitted effect of over 55% in size;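 on activity change, negative = cytotoxic: series mostly up to about 46 µM; on the % scale 0 is the no-effect control and ±100 the full control effect; a drop in luminescence marks cytotoxicity and a rise apparent proliferation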
In short: as §3

[18] = qHTS of pediatric cancer cell lines to identify multiple opportunities for drug repurposing: Primary screen for SJ-GBM2 cells (AID 1347091);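 on activity change, negative = cytotoxic: plate controls were DMSO neutral control for no effect and bortezomib for full effect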
In short: as §1
Potency means the concentration at half of the fitted maximal effect.

O=c1[nH]nc(Sc2ncc([N+](=O)[O-])s2)n1-c1ccc2c(c1)OCCO2
inactive: Potency [1]
active: Potency [2] 9350 nM | Potency [3] 3720 nM | Potency [4] 9350 nM | Potency [5] 21700 nM | Potency [6] 2640 nM | Potency [7] 11800 nM | Potency [8] 10500 nM | Potency [9] 12100 nM | Potency [10] 4690 nM | Potency [11] 8330 nM | Potency [12] 17200 nM | Potency [13] 9350 nM | Potency [14] 9680 nM | Potency [15] 13200 nM | Potency [16] 5900 nM | Potency [17] 14800 nM

COc1ccc(CC2c3cc(OC)c(OC)cc3CC[N+]2(C)CCC(=O)OCCCCCOC(=O)CC[N+]2(C)CCc3cc(OC)c(OC)cc3C2Cc2ccc(OC)c(OC)c2)cc1OC (centres undefined)
inactive: activity change, negative = cytotoxic [1] -1.18% [at 9.17 µM] | activity change, negative = cytotoxic [2] -5.91% [at 9.22 µM] | activity change, negative = cytotoxic [18] 27.6% [at 9.22 µM] | activity change, negative = cytotoxic [4] -16.8% [at 9.22 µM] | activity change, negative = cytotoxic [5] 6.03% [at 11.5 µM] | activity change, negative = cytotoxic [6] 16.9% [at 9.22 µM] | activity change, negative = cytotoxic [7] 3.34% [at 9.22 µM] | activity change, negative = cytotoxic [8] 4.71% [at 9.22 µM] | activity change, negative = cytotoxic [9] -0.106% [at 11.4 µM] | activity change, negative = cytotoxic [10] 1.38% [at 9.22 µM] | activity change, negative = cytotoxic [11] 2.36% [at 9.22 µM] | activity change, negative = cytotoxic [12] 7.29% [at 11.5 µM] | activity change, negative = cytotoxic [13] -3.1% [at 9.22 µM] | activity change, negative = cytotoxic [14] 9.58% [at 11.5 µM] | activity change, negative = cytotoxic [16] 0.923% [at 9.22 µM] | activity change, negative = cytotoxic [17] -1.39% [at 9.22 µM]

C1Cc2[nH]nc(-c3nn[nH]n3)c2C1
inactive: Potency [1] | Potency [2] | Potency [18] | Potency [5] | Potency [6] | Potency [8] | Potency [9] | Potency [11] | Potency [12] | Potency [14] | Potency [15] | Potency [16] | Potency [17]

CN(C)c1nc(Cc2ccc(NC(=O)c3ccc4ccccc4c3)cc2)nc(Cl)c1CC(=O)O
inactive: Potency [1] | Potency [18] | Potency [3] | Potency [4] | Potency [5] | Potency [6] | Potency [7] | Potency [8] | Potency [9] | Potency [10] | Potency [11] | Potency [12] | Potency [14] | Potency [15] | Potency [16]

COc1cccc2nc(-c3cccs3)nc(NN3C(=O)C=C(C)C3=O)c12
inactive: Potency [17]
active: Potency [1] 1860 nM | Potency [18] 935 nM | Potency [3] 2350 nM | Potency [4] 14.8 nM | Potency [5] 863 nM | Potency [6] 332 nM | Potency [7] 1870 nM | Potency [8] 743 nM | Potency [9] 271 nM | Potency [10] 743 nM | Potency [11] 93.5 nM | Potency [12] 2730 nM | Potency [14] 1720 nM | Potency [15] 5260 nM | Potency [16] 2960 nM

Nc1nc(-c2nn(Cc3ccccc3F)c3ncccc23)nc(N)c1N1CCOCC1
inactive: Potency [1] | Potency [2] | Potency [5] | Potency [6] | Potency [8] | Potency [9] | Potency [10] | Potency [11] | Potency [12] | Potency [13] | Potency [15] | Potency [16] | Potency [17]

CN(C)CC(C)(C)CNc1nn2c(-c3ccccc3)nnc2cc1C1CCC1
active: Potency [1] 18600 nM | Potency [18] 1180 nM | Potency [3] 743 nM | Potency [4] 469 nM | Potency [5] 863 nM | Potency [6] 264 nM | Potency [8] 5900 nM | Potency [9] 1210 nM | Potency [10] 935 nM | Potency [11] 418 nM | Potency [14] 1370 nM | Potency [16] 2960 nM
inactive: Potency [7]

CC(C)c1cc(C(=O)N2Cc3ccc(CN4CCN(C)CC4)cc3C2)c(O)cc1O
active: Potency [1] 1040 nM | Potency [2] 935 nM | Potency [3] 296 nM | Potency [4] 332 nM | Potency [6] 132 nM | Potency [8] 935 nM | Potency [9] 482 nM | Potency [10] 187 nM | Potency [11] 209 nM | Potency [13] 526 nM | Potency [14] 769 nM | Potency [15] 209 nM

CCNC(=O)Nc1ccc2ncc(Nc3ccc(C)cc3)nc2n1
inactive: Potency [17]
active: Potency [1] 1860 nM | Potency [2] 37.2 nM | Potency [4] 5.3 nM | Potency [5] 24300 nM | Potency [6] 18700 nM | Potency [8] 18700 nM | Potency [11] 935 nM | Potency [14] 24300 nM
